# Assay results taken from the supplement of paper PMC6279402.
# Structures can show the parent of a compound that is named as a salt. ± gives the standard deviation of the averaged measurements.
# System: A549
# Experiment: relative viability (normalised to negative control = 1, bortezomib = 0) (fraction); higher = less cytotoxic
# Conditions: inflammatory serum-free RHB-A with cytokines + LPS, 5 d + 24 h CellTiter-Blue
# Experimental: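 A549 KRAS-mutant NSCLC cells, pre-treated 5 µM GSK126 or vehicle (DMSO), were seeded at 250 cells/well in 384-well plates in serum-free RHB-A medium with inflammatory cytokines/LPS and treated with Selleck kinase inhibitor and NCI oncology compounds at 30 or 300 nM in triplicate, refreshed at 48 h. Viability was read by CellTiter-Blue after 5 d plus 24 h and normalised per plate with cellHTS2 (mean of bortezomib positive control = 0, mean of negative control = 1).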
# [1] = compound 30 nM, GSK126 pretreatment: 5 uM GSK126
# [2] = compound 30 nM, GSK126 pretreatment: none (vehicle)
# [3] = compound 300 nM, GSK126 pretreatment: 5 uM GSK126
# [4] = compound 300 nM, GSK126 pretreatment: none (vehicle)
compound,measurement,setting,value
O=C(O)CCCc1ccc(N(CCCl)CCCl)cc1 [Chlorambucil],relative viability,[1],0.933 ± 0.1
same,relative viability,[2],0.844 ± 0.11
same,relative viability,[3],0.836 ± 0.13
same,relative viability,[4],0.845 ± 0.12
O=P1(N(CCCl)CCCl)NCCCO1 (stereo not given) [Cyclophosphamide monohydrate; Cyclophosphamide],relative viability,[1],0.799 ± 0.035
same,relative viability,[2],0.813 ± 0.086
same,relative viability,[3],0.877 ± 0.031
same,relative viability,[4],0.941 ± 0.1
C=C1C[C@@H]2[C@H](CC[C@]3(C)C(=O)CC[C@@H]23)[C@@]2(C)C=CC(=O)C=C12 [Exemestane],relative viability,[1],0.797 ± 0.073
same,relative viability,[2],0.82 ± 0.079
same,relative viability,[3],0.839 ± 0.17
same,relative viability,[4],0.971 ± 0.086
Cn1cc(C2=C(c3cn(C4CCN(Cc5ccccn5)CC4)c4ccccc34)C(=O)NC2=O)c2ccccc21 [Enzastaurin],relative viability,[1],0.823 ± 0.11
same,relative viability,[2],0.831 ± 0.05
same,relative viability,[3],0.789 ± 0.042
same,relative viability,[4],0.802 ± 0.037
NCCCNCCSP(=O)(O)O [Amifostine],relative viability,[1],0.96 ± 0.16
same,relative viability,[2],0.908 ± 0.078
same,relative viability,[3],0.964 ± 0.12
same,relative viability,[4],0.96 ± 0.078
Cn1c(CCCC(=O)O)nc2cc(N(CCCl)CCCl)ccc21 [bendamustine hydrochloride],relative viability,[1],0.713 ± 0.012
same,relative viability,[2],0.729 ± 0.045
same,relative viability,[3],0.784 ± 0.012
same,relative viability,[4],0.865 ± 0.056
Cc1ccccc1-n1c(Cn2ncc3c(N)ncnc32)nc2cccc(C)c2c1=O,relative viability,[1],0.756 ± 0.055
same,relative viability,[2],0.787 ± 0.046
same,relative viability,[3],0.689 ± 0.12
same,relative viability,[4],0.857 ± 0.13
Cc1ccccc1-n1c(Cn2cnc3c(N)ncnc32)nc2cccc(C)c2c1=O,relative viability,[1],0.828 ± 0.076
same,relative viability,[2],0.784 ± 0.083
same,relative viability,[3],0.79 ± 0.088
same,relative viability,[4],0.875 ± 0.056
Cc1c(N)nc([C@H](CC(N)=O)NC[C@H](N)C(N)=O)nc1C(=O)N[C@H](C(=O)N[C@H](C)[C@@H](O)[C@H](C)C(=O)N[C@H](C(=O)NCCc1nc(-c2nc(C(=O)NCCC[S+](C)C)cs2)cs1)[C@@H](C)O)[C@@H](OC1OC(CO)C(O)C(O)C1OC1OC(CO)C(O)C(OC(N)=O)C1O)c1cnc[nH]1 (stereo not given in full) [Bleomycin sulfate],relative viability,[1],0.821 ± 0.13
same,relative viability,[2],0.871 ± 0.061
same,relative viability,[3],0.739 ± 0.064
same,relative viability,[4],0.84 ± 0.069
O=P1(NCCCl)OCCCN1CCCl (stereo not given) [Ifosfamide],relative viability,[1],0.792 ± 0.087
same,relative viability,[2],0.806 ± 0.063
same,relative viability,[3],0.803 ± 0.16
same,relative viability,[4],0.91 ± 0.11
